PubChem BioAssay (NCATS)
Values without a mark were called inactive. A call without a number means that no potency is given here. The source made the active and inactive calls. Calls come from the whole dose curve; as a rule, active = well fitted inhibition curve with a large enough effect; inconclusive = small, poorly fitted or top-dose-only effect; inactive = flat fitted curve, though single readings scatter.

target: Luciferin 4-monooxygenase (Photinus pyralis) (UniProt P08659); assay: Primary firefly luciferase (FLuc) qHTS assay for identification of artifact compounds. (AID 1845220); settings: purified firefly luciferase, luminescence, 5 min; series mostly up to 54.1 µM; note: nearly all actives have a fitted effect of over 60% in size
Excerpt: PI: Alexander Tropsha Ph.D.
UNC Eshelman School of Pharmacy
University of North Carolina, Chapel Hill, North Carolina
Hits from high-throughput screening (HTS) of chemical libraries are often false positives due to their interference with the assay detection technology. In response to this problem, we generated the largest publicly available library of chemical liabilities and developed a free webtool to predict HTS artifacts, both of which are described herein. More specifically, we generated, curated, and integrated HTS datasets for thiol reactivity, redox activity, and luciferase (firefly and nano) activity. Using these curated datasets, we developed and validated several Quantitative Structure-Interference Relationship (QSIR) models to predict nuisance behavior. […] These models were employed for virtual profiling of the National Center for Advancing Translational Science's (NCATS) in-house library, and 256 compounds for each assay were selected for the experimental validation of nuisance behavior. The BA for these external predictions ranged from 58 to 78% for compounds within the applicability domains of the models. […] The models developed in this study, along with aggregation models previously developed by our group (SCAM Detective) were implemented in "Liability Predictor," an online tool which may be used as part of chemical library design or for triaging HTS hits. Both the models and the curated datasets are publicly available at https://liability.mml.unc.edu/.
SEQUENCE No. (e.g., 1, 2, 3, etc.); […] (e.g., Cells, Incubation, Reagent, etc.); VALUE; DESCRIPTION.
1; Reagent; 3 uL; Luciferase substrate mixture.
2; Compounds and control; 16 nL; Kalypsis pin tool (Wako USA) equipped with a 1536-well pin head.
4; Reagent; 1 uL; Luciferase enzyme.
6; Detection; Luminescence, ViewLux microplate reader.
NOTES (numbers refer to Sequence numbers above)
1. 3 uL of luciferase substrate mixture containing D-luciferin and ATP (final concentrations of 10 uM and 10 uM, respectively) in assay buffer (10 mM Mg-acetate, 0.01% Tween-20, 0.05% bovine serum albumin, 50 mM Tris acetate, pH 7.6) was dispensed into all wells of a 1536-well assay plate (solid-bottom white plate; Greiner Bio One, Monroe, NC).
2. A Wako Pin-tool (Wako Automation, Richmond, VA) was used to transfer 16 nL of compounds (consisting of 7-plates in qHTS format, final concentration range 18.3 nM to 114 uM) or control PTC124 (final concentration range 1.22 nM to 40 uM).
3. 15 min. incubation at room temperature protected from light.
4. 1 uL of luciferase enzyme (final concentration 10 nM, Photinus pyralis luciferase) or buffer was dispensed for a final assay volume of 4 uL.
5. Plates were centrifuged (121xg, 15 seconds) and incubated for 5 minutes.
6. Samples were read for luminescence on a ViewLux CCD imager (PerkinElmer). Data were normalized to no-enzyme (0% activity) and no-inhibitor (DMSO; 100%) controls and the resulting percent inhibition data were fitted to a 4-parameter Hill equation using NCATS in-house software.
Potency is the fitted concentration of half-maximal effect.

| SMILES | Potency | activity change, negative = inhibition |
| --- | --- | --- |
| c1cnc2cc3c(cc2n1)C1CNCC3C1 | inactive |  |
| Cc1cc2c(s1)Nc1ccccc1N=C2N1CCN(C)CC1 | inactive |  |
| CN(c1nccc(=O)[nH]1)C1CCN(c2nc3ccccc3n2Cc2ccc(F)cc2)CC1 | inactive |  |
| O=C(NOCC1CC1)c1ccc(F)c(F)c1Nc1ccc(I)cc1Cl | inactive |  |
| Clc1ccc(C(Cn2ccnc2)OCc2c(Cl)cccc2Cl)c(Cl)c1 (stereo unspecified) | inactive |  |
| COCCCOc1ccnc(CS(=O)c2nc3ccccc3[nH]2)c1C (stereo unspecified) | inactive |  |
| Cc1ccc(Nc2nccc(N(C)c3ccc4c(C)n(C)nc4c3)n2)cc1S(N)(=O)=O | inactive |  |
| N[C@@H](Cc1cc(I)c(Oc2cc(I)c(O)c(I)c2)c(I)c1)C(=O)O | inactive |  |
| C=C(c1ccc(C(=O)O)cc1)c1cc2c(cc1C)C(C)(C)CCC2(C)C | inactive |  |
| OC(CN1CCN(c2cccc(Cl)c2)CC1)C(c1ccccc1)c1ccccc1 (stereo unspecified) | inactive |  |
| CN(C)C(=O)[C@H](O)[C@H](Cc1ccccc1)NC(=O)c1cc2cc(Cl)ccc2[nH]1 | inactive |  |
| O=C(OC1C[C@H]2CC[C@@H](C1)[N+]21CCCC1)C(O)(c1ccccc1)c1ccccc1 (stereo partly specified) | inactive |  |
| CCC(C)(Oc1ccc(C2(c3ccc(OC(C)(CC)C(=O)O)cc3)CCCCC2)cc1)C(=O)O (stereo unspecified) | inactive |  |
| CC(C)c1nc(CN(C)C(=O)N[C@H](C(=O)N[C@@H](Cc2ccccc2)C[C@H](O)[C@H](Cc2ccccc2)NC(=O)OCc2cncs2)C(C)C)cs1 | inactive |  |
| Cc1nccn1CC1CCc2c(c3ccccc3n2C)C1=O (stereo unspecified) | inactive |  |
| CCCS(=O)c1ccc2nc(NC(=O)OC)[nH]c2c1 (stereo unspecified) | inactive |  |

| SMILES | Potency | activity change, negative = inhibition |
| --- | --- | --- |
| CCC1=C(C)CN(C(=O)NCCc2ccc(S(=O)(=O)NC(=O)NC3CCC(C)CC3)cc2)C1=O (stereo unspecified) | inactive |  |
| O=C(O)c1cccc(-c2noc(-c3ccccc3F)n2)c1 | 0.0067 µM (active) |  |
| CCN(CCO)CCCC(C)Nc1ccnc2cc(Cl)ccc12 (stereo unspecified) |  | -0.741% [at 6.45 µM] |
| Cc1ccc(NC(=O)c2ccc(CN3CCN(C)CC3)cc2)cc1Nc1nccc(-c2cccnc2)n1 | 19 µM (active) |  |
| CC(=O)O[C@H]1C(=O)[C@@]2(C)C([C@H](OC(=O)c3ccccc3)[C@]3(O)C[C@H](OC(=O)[C@H](O)[C@@H](NC(=O)c4ccccc4)c4ccccc4)C(C)=C1C3(C)C)[C@]1(OC(C)=O)CO[C@@H]1C[C@@H]2O (stereo partly specified) | inactive |  |
| COc1ccc(C2(C#N)CCC(C(=O)O)CC2)cc1OC1CCCC1 (stereo unspecified) | inactive |  |
| COc1cc2c(N3CCN(C(=O)Nc4ccc(OC(C)C)cc4)CC3)ncnc2cc1OCCCN1CCCCC1 | inactive |  |
| COc1c(O)cc2c(c1O)[C@@H]1O[C@H](CO)[C@@H](O)[C@H](O)[C@H]1OC2=O | inactive |  |
| COc1cc(Nc2c(C#N)cnc3cc(OCCCN4CCN(C)CC4)c(OC)cc23)c(Cl)cc1Cl | inactive |  |
| CN(C)CCCC1(c2ccc(F)cc2)OCc2cc(C#N)ccc21 (stereo unspecified) | inactive |  |
| CC(C)C[C@H](NC(=O)[C@H](Cc1ccccc1)NC(=O)c1cnccn1)B(O)O | inactive |  |
| COc1ccccc1N1CCN(CCN(C(=O)C2CCCCC2)c2ccccn2)CC1 | inactive |  |
| CC(=O)NC[C@H]1CN(c2ccc(N3CCOCC3)c(F)c2)C(=O)O1 | inactive |  |
| COc1ccc2cc([C@H](C)C(=O)O)ccc2c1 | inactive |  |
| Cc1nc(Nc2ncc(C(=O)Nc3c(C)cccc3Cl)s2)cc(N2CCN(CCO)CC2)n1 | inactive |  |
